NPC1 promoter act: activators of NPC1 promoter; Huh7 NPC1 promoter luciferase reporter, 24 h; Potency, µM (titrated, usually from 9.22 µM), usual class: activators; 320,000 tested, 2.4% active; note: nearly all actives have a fitted effect of over 60% in size
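Huh7 reporter cells (NPC1 promoter driving luciferase) are dosed with compound for 24 h at 37 °C, 5% CO2; luciferase detection reagent is then added and luminescence measured after 10 min at ambient temperature.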
Rab9 prom act: activators of Rab9 promoter; Potency, µM (series often up to 9.22 µM), hits mostly activators; Huh7 Rab9 promoter-luciferase reporter, luminescence, 24 h; 320,000 tested, 2.8% active; note: nearly all actives have a fitted effect of over 60% in size
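Huh7 cells stably carrying Rab9 promoter–luciferase reporter, plated 1500 cells/well, compound added after 2 h and incubated 24 h at 37 °C; luciferase luminescence then read after 10 min with detection reagent.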
FLuc modulator: firefly luciferase modulation, counter-screen for miR-21 project; 360,000 tested, 6.9% active; AID 588342; Potency, µM (series often up to 57.5 µM), hits mostly inhibitors; purified FLuc, Km substrates, luminescence inhibition; P08659; note: nearly all actives have a fitted effect of over 55% in size
Target sequence (P08659 whole entry, looked up): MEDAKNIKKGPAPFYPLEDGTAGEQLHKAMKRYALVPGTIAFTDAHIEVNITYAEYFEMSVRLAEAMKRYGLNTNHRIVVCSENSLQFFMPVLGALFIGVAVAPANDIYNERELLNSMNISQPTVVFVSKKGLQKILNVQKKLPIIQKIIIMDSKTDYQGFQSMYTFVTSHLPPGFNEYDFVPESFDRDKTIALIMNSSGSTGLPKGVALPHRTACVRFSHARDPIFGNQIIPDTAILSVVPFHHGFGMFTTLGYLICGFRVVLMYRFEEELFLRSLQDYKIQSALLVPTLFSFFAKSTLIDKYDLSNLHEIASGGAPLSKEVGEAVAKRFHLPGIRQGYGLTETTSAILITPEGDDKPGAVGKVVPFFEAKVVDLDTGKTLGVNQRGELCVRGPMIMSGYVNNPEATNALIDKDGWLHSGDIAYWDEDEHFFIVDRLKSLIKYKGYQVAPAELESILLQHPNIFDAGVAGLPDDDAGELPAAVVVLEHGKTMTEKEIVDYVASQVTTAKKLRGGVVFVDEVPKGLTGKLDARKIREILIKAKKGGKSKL
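Purified P. pyralis luciferase (10nM final) with 10uM D-luciferin and 10uM ATP (Km levels) in 50mM Tris acetate pH 7.5, 10mM Mg acetate, 0.01% Tween-20, 0.05% BSA; qHTS 6-point titration, ~60 µM downward; luminescence read.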
Luc counter: blocks Kinase-Glo luciferase, a counter-screen artifact; Q27757; Kinase-Glo luciferase, ATP luminescence, 8 min; Potency, µM (top dose mostly 38.3 µM), usual class: inhibitors; 200,000 tested, 0.28% active; AID 1379; note: nearly all actives have a fitted effect of over 60% in size
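Light output from Kinase-Glo luciferase with luciferin and 10 uM ATP in 50 mM imidazole pH 7.2, KCl, MgCl2, Tween 20, BSA; compound pin-delivered, 8-min ambient incubation, then luminescence read.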
SMN2 splice up: enhancers of SMN2 splice variant expression; AID 1458; Potency, µM (top dose mostly 46.1 µM), actives largely listed as activators; 210,000 tested, 2.8% active; HEK293 SMN2-luciferase splicing reporter, luminescence, 30-36 h; note: nearly all actives have a fitted effect of over 55% in size
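qHTS luciferase splicing reporter: luminescence rises when SMN2 exon 7 is included in transfected HEK293 cells. Compound exposure lasted 30-36 h at 37C, with 4.5 mM final sodium butyrate as control, followed by a ONE-Glo read.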
Hits are given with their value; i = inactive; ? = inconclusive; nt = no result given; [ ] = dose if it differs, or a comment. Shown are actives, neighbours in structure and some others; about 7.3% of the full set was active somewhere. Calls come from the whole dose curve; as a rule, active = well fitted curve in the direction sought with a large enough effect; inconclusive = small, poorly fitted or top-dose-only effect, or another doubt; inactive = no such curve, though single readings can be large; an effect the other way counts as inactive or inconclusive.

SMILES	NPC1 promoter act	Rab9 prom act	FLuc modulator	Luc counter	SMN2 splice up
Cc1nc(-c2nc(-c3c(C(=O)NN)noc3C)cs2)cs1	i	?	17µM	i	?
Cc1ccc(CN(c2ccc(C(=O)Nc3ccc4c(c3)OCO4)cc2)S(C)(=O)=O)cc1	i	i	i	i	i
CC(=O)Nc1ccc(C(=O)COC(=O)C2CC2)c(F)c1	?	i	5.4µM	nt	nt
COc1ccccc1CNC(=O)CCc1c(C)nn(-c2ccc(N3CCCCC3)nn2)c1C	nt	nt	i	nt	nt
O=C(Nc1nccs1)c1cn2ccccc2n1	0.32µM	0.11µM	1.3µM	nt	nt
Cc1cc(C)c2cc3c(N)c(C(=O)N4CCc5ccccc5C4)sc3nc2c1	i	i	i	i	i
O=C1C=C(Nc2nc(C(=O)O)cc(=O)[nH]2)c2ccccc2C1=O	nt	nt	nt	i[7.66 µM]	i[9.22 µM]
COc1ccc(CCNC(=O)c2ccc3c(c2)sc2nc(-c4ccccc4)cn23)cc1OC	nt	nt	i	nt	nt
Cc1ccc(-c2nnc(SCC(=O)Nc3ccc4c(c3)oc3ccccc34)n2C)c(Cl)c1	i	i	9.5µM	i	i
O=C(COC(=O)c1cccnc1)Nc1cccc(Cl)c1	i	i	i	i	i
Cc1ccc(Cl)cc1N1CCN(C(=O)CCSCc2ccccc2F)CC1	nt	nt	i	nt	nt
COc1ccc(/C(N)=N/OC(=O)CCc2ccccc2)cc1OC	i	i	i	i	i
CC(=O)c1ccc(NS(=O)(=O)c2cccc(C)c2)cc1	i	i	?	i	i
Cc1nc2cc(NC(=O)CS(=O)(=O)c3ccc(F)cc3)ccc2s1	i	i	?	nt	nt
COc1ccc(Cc2nc3ccc(C(=O)NCc4cc(C)no4)cc3o2)cc1	4µM	3.5µM	13µM	nt	nt
CCOC(=O)C1CCN(C2=NC(=O)/C(=C/c3ccc(OC)c(OC)c3)S2)CC1	i	i	?	nt	nt
CC1=NN(c2ccccc2)C(=O)/C1=C/c1cc(C)n(C2CC2)c1C	i	i	2.39µM	i	i
CC(=O)c1ccc(NC(=O)c2ccc3snnc3c2)cc1	4.47µM	3.98µM	?	nt	nt
Cc1noc(C)c1COC(=O)c1ccc2ccccc2n1	i	i	i	i	i
COc1ccc(-c2nc(-c3ccccc3)oc2Nc2ccccc2C)cc1	nt	nt	nt	i	i
CC(=O)Nc1cc(NC(C)=O)cc(C(=O)OCC(=O)c2ccc3c(c2)OCO3)c1	i	i	i	nt	nt
Cc1cc(Cl)c(S(=O)(=O)Nc2cccc(O)c2)cc1OCC(N)=O	i	i	i	i	4µM
O=C(Nc1ccc(Cl)c(Cl)c1)Nc1ccccc1C(=O)O	0.35µM	0.32µM	0.54µM	i	4.5µM
CSc1ncccc1C(=O)OCC(=O)c1cc2ccccc2o1	i	i	21µM	i	i
Cc1cc[n+](CC(=O)c2cc3ccccc3oc2=O)cc1	i	i	24µM	i	i
SMILES	NPC1 promoter act	Rab9 prom act	FLuc modulator	Luc counter	SMN2 splice up
CSc1nc(-c2ccco2)nn1S(=O)(=O)c1ccc(C)cc1	i	i	i	i	i
COc1ccc(-c2nnc3sc(-c4ccco4)nn23)cc1OC	i	i	i	i	i
CO[C@@H]1C=CO[C@]2(C)Oc3c(C)c(O)c4c(O)c(c(C=NN5CCN(C)CC5)c(O)c4c3C2=O)NC(=O)C(C)=CC=C[C@H](C)[C@H](O)[C@H](C)[C@H](O)[C@H](C)[C@H](OC(C)=O)[C@H]1C	nt	nt	nt	i	i
Cc1ccc(NC(=O)c2nnn(Cc3ccccc3)c2N)cc1C	nt	nt	i	nt	i
CCOc1ccc(-c2nnc(-c3cccs3)o2)cc1	0.71µM	0.63µM	0.67µM	i	2µM
COc1ccccc1Nc1nnc(SCC(=O)N2CCCC2)s1	i	i	?	?	i
COc1ccc(/C=C/c2ccc3c(Br)ccc(O)c3n2)cc1	?	?	5.36µM	nt	nt
O=C1/C(=C\c2ccc(O)c(O)c2)C(c2ccccc2)=NN1c1ccccc1	i	i	19µM	i	i
COCCn1c(C)cc(C(=O)CSc2nnc(C)s2)c1C	nt	nt	1.7µM	10µM	i
CCC(=O)Nc1cccc(-c2ccc(N3CCC(C)CC3)nn2)c1	0.32µM	0.32µM	0.13µM	nt	nt
Cc1ccc(Nc2nc3nonc3[nH]c2=O)cc1	i	?	15.1µM	i	i
COC(=O)Nc1ccc(OCC(=O)N2CCOCC2)cc1	i	i	i	i	i
Cc1c(C)n(Cc2ccc(F)cc2)c2ccc(C(=O)N3CCN(c4ccc(Cl)cc4)CC3)cc12	nt	nt	i	nt	nt
CCOc1ccc(NC(=O)CCc2ccc(C)o2)cc1	i	i	i	nt	nt
O=C(Nc1ccccn1)c1ccc(Br)c(S(=O)(=O)N2CCCCC2)c1	i	i	i	i	i
